Among the data in PubChem BioAssay (NCI) are growth values, retold here.

Assay in all cases: NCI-60 one-dose screen, 48 h (100 = growth as untreated, 0 = no growth, -100 = all killed)
The test system of experiment [1] is NCI-H23 lung. The note with it: 10 µM unless noted.
For experiment [2], the system named is NCI-H226 lung. The note with it: 10 µM unless noted.
Experiment [3] relates to NCI-H322M lung. The note with it: 10 µM unless noted.
In experiment [4] the test system is HOP-62 NSCLC. The note with it: 10 µM unless noted.
The test system of experiment [5] is NCI-H460 lung. The note with it: 10 µM unless noted.
The subject of experiment [6] is HOP-92 NSCLC. To be noted: 10 µM.
In experiment [7] the test system is NCI-H522 lung. To be noted: 10 µM unless noted.
For experiment [8], the system named is A549/ATCC NSCLC. To be noted: 10 µM unless noted.
Experiment [9] relates to 786-0 renal. To be noted: 10 µM unless noted.
The test system of experiment [10] is DU-145 prostate. To be noted: 10 µM unless noted.
Experiment [11] has as its system K-562 leukemia. The note with it: 10 µM unless noted.
For experiment [12], the system named is MALME-3M melanoma. The note with it: 10 µM unless noted.
Experiment [13] relates to MDA-MB-231 breast. The note with it: 10 µM unless noted.
Experiment [14] concerns RXF 393 renal. To be noted: 10 µM unless noted.
Experiment [15] relates to SF-268 CNS. The note with it: 10 µM unless noted.
The subject of experiment [16] is SF-295 CNS. To be noted: 10 µM unless noted.
The subject of experiment [17] is SF-539 CNS. To be noted: 10 µM unless noted.
Experiment [18] relates to UACC-257 melanoma. To be noted: 10 µM unless noted.
The subject of experiment [19] is COLO 205 colon. The note with it: 10 µM unless noted.
In experiment [20] the test system is M14 melanoma. The note with it: 10 µM unless noted.

Compounds without any hit were thinned out: in the full panel of roughly 83,000, 20% have a hit.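 Percent growth is the endpoint: 0 to 100 indicates growth inhibition (40 means 60% inhibition), 0 means no net growth, and negative values indicate cell death.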 A number with no mark means an inactive call. The source made the active and inactive calls. How the source made its calls: active means growth percent below 10; inactive means the rest.

Regarding `O=C(CCC(=O)N1CCOCC1)OCCCCCCSc1ccc([N+](=O)[O-])c2nonc12`, the growth in experiment [1] is -60.7% (active); in experiment [2], -20.7% (active); in experiment [3] it was 45.6%; in [4], 38.1%; in experiment [5], -13.6% (active); in experiment [6], -14.3% (active). The growth was -61.2% (active) in [7]; 29.8% in experiment [8]; -20.7% (active) in experiment [9]; -91.9% (active) in [10]; 6.53% (active) in experiment [11]; -81.2% (active) in experiment [12]. Further, the growth in experiment [13] is -39.8% (active); in [14], -62% (active); in [15] it was -9.47% (active); in experiment [16] it was -12.5% (active); in [17] it was -88.4% (active); in experiment [18], -25.7% (active).
For `CC1=NC2=NC(=O)/C(=C3/N=C(C)C=C(c4ccccc4)N3N)NN2C(c2ccccc2)=C1`, the growth in experiment [1] was 106%; in [2] it was 88.3%; in experiment [3], 103%; in experiment [4], 94.3%; in [5] it was 111%; in experiment [6], 100%. Moreover, the growth in [7] was 97.9%; in experiment [8] it was 109%; in experiment [9] it was 108%; in [10], 105%; in experiment [11] it was 101%; in experiment [12] it was 44.3%. For the same compound, the growth in experiment [13] was 72.2%; in [15], 103%; in experiment [16] it was 106%; in experiment [17], 100%; in [18], 109%.
Regarding `CC(=O)C1=C(C)NC(NNC(N)=S)=NC1c1ccccc1` (stereo not given), the growth was 92.8% in [1]; 99.7% in experiment [2]; 101% in experiment [3]; 71.8% in experiment [4]; 104% in experiment [5]; 78.4% in experiment [6]. Also, the growth in experiment [8] is 87.9%; in [9] it was 83%; in [19] it was 106%; in experiment [10], 90.9%; in experiment [11], 113%; in experiment [12], 110%. For the same compound, the growth in [13] was 77%; in [14], 45.5%; in [15], 84.8%; in experiment [16], 102%; in experiment [17], 96.7%; in [18], 104%.
Turning to `COc1ccc(N2CCN(C3=C(Cl)C(=O)C(C)=C(C)C3=O)CC2)cc1`, the growth in experiment [1] was 106%; in experiment [2], 99.2%; in experiment [3] it was 106%; in experiment [4], 91.5%; in experiment [5], 104%; in [6] it was 102%. Further, the growth in experiment [7] was 92.3%; in experiment [8] it was 108%; in experiment [9], 118%; in experiment [10], 108%; in [11] it was 83.1%; in experiment [12], 110%. Also, the growth in [13] was 88.2%; in experiment [14], 153%; in [15], 105%; in experiment [16], 108%; in experiment [17] it was 105%; in [18], 102%.
Take `COc1cc(-c2nn(C(C)(C)C)cc2-c2ccnc(NCCCNS(=O)(=O)c3ccc(F)cc3)n2)ccc1Cl`: the growth in experiment [1] is 82.3%; in experiment [2] it was 72%; in experiment [3], 87.4%; in experiment [4], 71.9%; in [5], 84.2%; in [6] it was 70.4%. For the same compound, the growth is 50.2% in [8]; 76.3% in [9]; 96.1% in experiment [19]; 74.1% in experiment [10]; 40.2% in experiment [11]; 86.1% in experiment [12]. Further, the growth in experiment [13] is 60.1%; in [14] it was 8.65% (active); in [15], 58%; in [16] it was 80.5%; in experiment [17] it was 91.2%; in experiment [18] it was 93.3%. Also, the growth in experiment [20] was 93.3%.
For `CC1(C)CC[C@]2(C(=O)O)CC[C@]3(C)C(=CC[C@@H]4[C@@]5(C)CC/C(=N\OCCC#N)C(C)(C)[C@@H]5CC[C@]43C)[C@@H]2C1`, the growth in [1] is 98%; in [2], 98%; in [3], 111%; in experiment [4], 79.2%; in [5], 93.7%; in experiment [6] it was 123%. Moreover, the growth in experiment [8] was 93.7%; in experiment [9], 80.8%; in experiment [19], 111%; in experiment [10] it was 91.8%; in experiment [11], 109%; in experiment [12], 117%. Besides, the growth in experiment [13] was 93%; in experiment [14], 66.6%; in experiment [15] it was 84.6%; in [16], 102%; in [17], 99.2%; in experiment [18] it was 108%. In addition, the growth in [20] is 98.2%.
Turning to `O=C(Nc1ccc(N=Cc2c(O)[nH]c3ccccc23)cc1)Nc1nccs1`, the growth in experiment [1] was 37.8%; in experiment [2], 30%; in experiment [3], 52.8%; in [4], 37.3%; in experiment [5], 16.8%; in [6], 49.8%. Besides, the growth is 56.6% in experiment [8]; 52.9% in experiment [9]; 25.7% in [19]; 40.5% in experiment [10]; 17.3% in experiment [11]; 46.9% in experiment [12]. The growth is 47.9% in [13]; -20.5% (active) in [14]; 77.2% in [15]; 70.6% in [16]; 33.6% in experiment [17]; 71.6% in experiment [18]. Besides, the growth in experiment [20] was 18.5%.
`O=C1Nc2ccccc2/C1=C/c1ccc(CO)n1-c1ccc(Cl)cc1`: the growth in experiment [1] was 67%; in experiment [2], 81%; in experiment [3] it was 102%; in [4], 59.7%; in experiment [5] it was 35.6%; in [6], 75.4%. Moreover, the growth in [7] was 53.7%; in [8], 59%; in [9], 88.4%; in experiment [10] it was 81.4%; in [11] it was 19.3%; in experiment [12], 27.6%. Also, the growth was 58.1% in experiment [13]; 57.1% in experiment [14]; 74.2% in [15]; 33.8% in experiment [16]; 44.5% in experiment [17]; 83.4% in experiment [18].
With `N#Cc1c(-c2cccs2)cc(-c2cnccn2)nc1SCC(=O)Nc1ccc(Br)cc1`, the growth in [1] is 74.8%; in experiment [2], 81.5%; in experiment [3], 88.5%; in [4], 71.3%; in [5] it was 70.6%; in [6], 98.6%. Further, the growth in experiment [8] was 72.3%; in experiment [9] it was 80.9%; in experiment [19] it was 96.4%; in [10] it was 70%; in experiment [11] it was 67.4%; in [12], 118%. Further, the growth in [13] was 72.2%; in experiment [14] it was 19.3%; in experiment [15], 82.3%; in [16], 90.2%; in [17] it was 93.3%; in [18], 106%.
As for `Oc1[nH]c2ccccc2c1Nn1c(N=N/C=c2/ccc3c(c2)C=NN=3)n[nH]c1=S`, the growth in experiment [1] is 89.6%; in [2], 93.9%; in experiment [3] it was 107%; in experiment [4] it was 75.6%; in experiment [5], 110%; in [6], 76.6%. Also, the growth is 99.9% in [8]; 96.7% in experiment [9]; 30.9% in [19]; 99.1% in experiment [10]; 101% in experiment [11]; 109% in experiment [12]. Further, the growth in [13] was 75.6%; in experiment [14] it was 85.4%; in [15], 96.9%; in experiment [16], 106%; in experiment [17], 94%; in experiment [18], 110%. The growth in experiment [20] is 106%.
For the compound `C=CCn1c(SCC(=O)Nc2ccc(C(=O)/C=C/c3cc(OC)c(OC)c(OC)c3)cc2)nnc1-c1c[nH]c2ccccc12`, the growth in [1] is -11% (active); in experiment [2] it was -4.91% (active); in experiment [3], 53%; in experiment [4] it was 70.5%; in experiment [5], 3.42% (active); in experiment [6] it was 63.7%. Also, the growth was 35.7% in experiment [7]; 34.7% in [8]; 23.1% in [9]; 13.2% in experiment [10]; 3.04% (active) in experiment [11]; 68.6% in experiment [12]. Further, the growth is 23% in experiment [13]; 33.1% in experiment [15]; 68.1% in experiment [16]; -16.2% (active) in experiment [17]; 73% in experiment [18].
